The text below walks through data of PMC11006913.

Assay in all cases: PBM; 200 nM protein, PBS
Holding throughout (details): dsDNA, one strand shown

Assay [1] deals with ALX4 (Homo sapiens, UniProt Q9H161 200-286).
In assay [2] the target is ALX4 (Homo sapiens, UniProt Q9H161 200-286, Q225E).
In assay [3] the target is HOXA4 (Homo sapiens, UniProt Q00056 201-287, R217L).
The target in assay [4] is ALX3 (Homo sapiens, UniProt O95076 139-225, N203S).
Assay [5] addresses HOXA2 (Homo sapiens, UniProt O43364 129-215, R185T).
For assay [6], the target named is HOXA2 (Homo sapiens, UniProt O43364 129-215, R185K).
Assay [7] deals with HOXA2 (Homo sapiens, UniProt O43364 129-215, Y150S).
Assay [8] concerns the target HOXA2 (Homo sapiens, UniProt O43364 129-215).
The target in assay [9] is MSX2 (Homo sapiens, UniProt P35548 130-214, R199I).
The target in assay [10] is MSX2 (Homo sapiens, UniProt P35548 130-214).
In assay [11] the target is MSX2 (Homo sapiens, UniProt P35548 130-214, F161Y).
In assay [12] the target is T1, PAX4 (Homo sapiens, UniProt O43316 9-242, R200K).
T1 sequence: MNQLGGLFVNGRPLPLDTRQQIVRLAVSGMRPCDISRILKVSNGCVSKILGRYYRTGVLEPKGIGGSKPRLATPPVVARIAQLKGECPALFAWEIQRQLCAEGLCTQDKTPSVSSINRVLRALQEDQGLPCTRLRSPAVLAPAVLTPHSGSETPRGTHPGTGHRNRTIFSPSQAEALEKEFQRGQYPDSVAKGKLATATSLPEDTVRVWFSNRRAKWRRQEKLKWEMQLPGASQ

Assay [13] concerns the target PRRX1 (Homo sapiens, UniProt P54821 80-166, F113S).
Assay [14] has as its target T2, PAX4 (Homo sapiens, UniProt O43316 9-242).
T2 sequence: T1 sequence with K192R

Assay [15] has as its target T3, PAX4 (Homo sapiens, UniProt O43316 9-242, R200Q).
T3 sequence: T1 sequence with K192Q

Assay [16] has as its target T4, PAX4 (Homo sapiens, UniProt O43316 9-242, F177V).
T4 sequence: T1 sequence with F169V, K192R

Assay [17] concerns the target T5, PAX4 (Homo sapiens, UniProt O43316 9-242, F177Y).
T5 sequence: T1 sequence with F169Y, K192R

Assay [18] deals with T6, PAX4 (Homo sapiens, UniProt O43316 9-242, R227W).
T6 sequence: T1 sequence with K192R, R219W

In assay [19] the target is PRRX1 (Homo sapiens, UniProt P54821 80-166).
Assay [20] deals with PITX2 (Homo sapiens, UniProt Q99697 72-157).
Assay [21] has as its target T7, NKX2-6 (Homo sapiens, UniProt A6NCS4 118-204, R150C).
T7 sequence: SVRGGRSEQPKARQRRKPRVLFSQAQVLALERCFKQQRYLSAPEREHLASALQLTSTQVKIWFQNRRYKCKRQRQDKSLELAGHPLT

Changes are numbered by the printed parent chain.

Chain of ALX4 (Homo sapiens, UniProt Q9H161 200-286) (Q9H161 200-286): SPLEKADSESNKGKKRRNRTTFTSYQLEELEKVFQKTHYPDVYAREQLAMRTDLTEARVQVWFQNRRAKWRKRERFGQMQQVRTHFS
Chain of ALX4 (Homo sapiens, UniProt Q9H161 200-286, Q225E) (Q9H161 200-286 Q225E): as the sequence (Q9H161 200-286) above, with Q26E counted along it
Chain of HOXA2 (Homo sapiens, UniProt O43364 129-215, Y150S) (O43364 129-215 Y150S): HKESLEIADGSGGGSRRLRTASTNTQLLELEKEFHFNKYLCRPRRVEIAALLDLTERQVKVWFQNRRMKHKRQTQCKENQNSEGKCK
Chain of HOXA2 (Homo sapiens, UniProt O43364 129-215, R185K) (O43364 129-215 R185K): as the sequence (O43364 129-215 Y150S) above, with S22Y, R57K counted along it
Chain of MSX2 (Homo sapiens, UniProt P35548 130-214, R199I) (P35548 130-214 R199I): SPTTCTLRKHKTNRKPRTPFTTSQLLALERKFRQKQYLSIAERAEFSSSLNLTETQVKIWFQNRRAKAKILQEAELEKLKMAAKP
Chain of HOXA2 (Homo sapiens, UniProt O43364 129-215) (O43364 129-215): as the sequence (O43364 129-215 Y150S) above, with S22Y counted along it
Chain of HOXA2 (Homo sapiens, UniProt O43364 129-215, R185T) (O43364 129-215 R185T): as the sequence (O43364 129-215 Y150S) above, with S22Y, R57T counted along it
Chain of MSX2 (Homo sapiens, UniProt P35548 130-214) (P35548 130-214): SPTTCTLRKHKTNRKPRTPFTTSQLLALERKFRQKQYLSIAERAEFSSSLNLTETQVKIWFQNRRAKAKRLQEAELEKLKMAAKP
Chain of MSX2 (Homo sapiens, UniProt P35548 130-214, F161Y) (P35548 130-214 F161Y): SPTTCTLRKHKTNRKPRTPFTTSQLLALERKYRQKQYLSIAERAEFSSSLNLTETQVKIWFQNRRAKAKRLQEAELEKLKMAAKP
Chain of PRRX1 (Homo sapiens, UniProt P54821 80-166) (P54821 80-166): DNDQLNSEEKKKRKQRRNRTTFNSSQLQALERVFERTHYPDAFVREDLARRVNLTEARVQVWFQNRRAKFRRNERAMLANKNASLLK
Chain of PRRX1 (Homo sapiens, UniProt P54821 80-166, F113S) (P54821 80-166 F113S): as the sequence (P54821 80-166) above, with F34S counted along it
Chain of ALX3 (O95076 139-225 N203S): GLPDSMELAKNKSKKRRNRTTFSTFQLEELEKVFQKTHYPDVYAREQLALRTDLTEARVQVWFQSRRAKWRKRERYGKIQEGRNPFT
Chain of HOXA4 (Q00056 201-287 R217L): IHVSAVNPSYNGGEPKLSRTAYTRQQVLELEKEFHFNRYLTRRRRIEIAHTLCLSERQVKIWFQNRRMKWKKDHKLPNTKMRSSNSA

Consider AAGTAATT, for which the binding signal is 13 upbm affinity estimate (log intensity, higher = more binding, comparable within an allelic series) in assay [1]; 12 upbm affinity estimate (log intensity, higher = more binding, comparable within an allelic series) in [2]; 12 upbm affinity estimate (log intensity, higher = more binding, comparable within an allelic series) in assay [3]; 8.65 upbm affinity estimate (log intensity, higher = more binding, comparable within an allelic series) in assay [4].
On to CCGCAGAC, for which the binding signal was 8.08 upbm affinity estimate (log intensity, higher = more binding, comparable within an allelic series) in assay [1]; 8.21 upbm affinity estimate (log intensity, higher = more binding, comparable within an allelic series) in assay [2]; 7.17 upbm affinity estimate (log intensity, higher = more binding, comparable within an allelic series) in assay [5]; 10.2 upbm affinity estimate (log intensity, higher = more binding, comparable within an allelic series) in [6]; 10.5 upbm affinity estimate (log intensity, higher = more binding, comparable within an allelic series) in [7]; 6.96 upbm affinity estimate (log intensity, higher = more binding, comparable within an allelic series) in assay [8].
For CGTGGAGC, the binding signal in assay [1] was 8.15 upbm affinity estimate (log intensity, higher = more binding, comparable within an allelic series); in assay [2], 8.37 upbm affinity estimate (log intensity, higher = more binding, comparable within an allelic series); in assay [9] it was 9.58 upbm affinity estimate (log intensity, higher = more binding, comparable within an allelic series); in [10] it was 9.61 upbm affinity estimate (log intensity, higher = more binding, comparable within an allelic series); in [11], 9.61 upbm affinity estimate (log intensity, higher = more binding, comparable within an allelic series).
Regarding GCTGCAGC, the binding signal is 9.33 upbm affinity estimate (log intensity, higher = more binding, comparable within an allelic series) in [12]; 9.31 upbm affinity estimate (log intensity, higher = more binding, comparable within an allelic series) in assay [13]; 9.16 upbm affinity estimate (log intensity, higher = more binding, comparable within an allelic series) in assay [14]; 7.32 upbm affinity estimate (log intensity, higher = more binding, comparable within an allelic series) in assay [5]; 9.55 upbm affinity estimate (log intensity, higher = more binding, comparable within an allelic series) in assay [9]; 9.38 upbm affinity estimate (log intensity, higher = more binding, comparable within an allelic series) in assay [15]. Besides, the binding signal is 10.3 upbm affinity estimate (log intensity, higher = more binding, comparable within an allelic series) in [6]; 9.33 upbm affinity estimate (log intensity, higher = more binding, comparable within an allelic series) in assay [16]; 9.49 upbm affinity estimate (log intensity, higher = more binding, comparable within an allelic series) in [10]; 9.42 upbm affinity estimate (log intensity, higher = more binding, comparable within an allelic series) in assay [17]; 9.48 upbm affinity estimate (log intensity, higher = more binding, comparable within an allelic series) in assay [11]; 9.46 upbm affinity estimate (log intensity, higher = more binding, comparable within an allelic series) in [18]. Moreover, the binding signal in [7] was 10.6 upbm affinity estimate (log intensity, higher = more binding, comparable within an allelic series); in assay [19], 9.11 upbm affinity estimate (log intensity, higher = more binding, comparable within an allelic series); in [8], 6.95 upbm affinity estimate (log intensity, higher = more binding, comparable within an allelic series).
As to GTACGTAA, the binding signal is 10.4 upbm affinity estimate (log intensity, higher = more binding, comparable within an allelic series) in assay [12]; 10.6 upbm affinity estimate (log intensity, higher = more binding, comparable within an allelic series) in [14]; 10.6 upbm affinity estimate (log intensity, higher = more binding, comparable within an allelic series) in assay [15].
For GCCCAGCC, the binding signal in assay [12] is 9.23 upbm affinity estimate (log intensity, higher = more binding, comparable within an allelic series); in assay [14], 9.33 upbm affinity estimate (log intensity, higher = more binding, comparable within an allelic series); in assay [15], 9.24 upbm affinity estimate (log intensity, higher = more binding, comparable within an allelic series); in assay [20], 7.91 upbm affinity estimate (log intensity, higher = more binding, comparable within an allelic series); in [16] it was 9.15 upbm affinity estimate (log intensity, higher = more binding, comparable within an allelic series); in assay [17] it was 9.11 upbm affinity estimate (log intensity, higher = more binding, comparable within an allelic series). Also, the binding signal in assay [18] is 9.23 upbm affinity estimate (log intensity, higher = more binding, comparable within an allelic series).
In the case of AGTGATTA, the binding signal in assay [12] is 11.1 upbm affinity estimate (log intensity, higher = more binding, comparable within an allelic series); in [14], 11.4 upbm affinity estimate (log intensity, higher = more binding, comparable within an allelic series); in assay [15], 11.1 upbm affinity estimate (log intensity, higher = more binding, comparable within an allelic series); in assay [16] it was 10.3 upbm affinity estimate (log intensity, higher = more binding, comparable within an allelic series).
Turning to CTAATAAC, the binding signal in assay [12] is 11.1 upbm affinity estimate (log intensity, higher = more binding, comparable within an allelic series); in assay [14] it was 11.3 upbm affinity estimate (log intensity, higher = more binding, comparable within an allelic series); in assay [15] it was 11.1 upbm affinity estimate (log intensity, higher = more binding, comparable within an allelic series); in assay [16], 10.4 upbm affinity estimate (log intensity, higher = more binding, comparable within an allelic series).
For the sequence CCGCCCCG, the binding signal in assay [12] was 9.25 upbm affinity estimate (log intensity, higher = more binding, comparable within an allelic series); in [14] it was 9.35 upbm affinity estimate (log intensity, higher = more binding, comparable within an allelic series); in [21], 9.69 upbm affinity estimate (log intensity, higher = more binding, comparable within an allelic series); in assay [15], 9.16 upbm affinity estimate (log intensity, higher = more binding, comparable within an allelic series); in assay [16], 9.13 upbm affinity estimate (log intensity, higher = more binding, comparable within an allelic series); in [17], 9.21 upbm affinity estimate (log intensity, higher = more binding, comparable within an allelic series). For the same sequence, the binding signal in [18] is 9.44 upbm affinity estimate (log intensity, higher = more binding, comparable within an allelic series).
